# In PubChem BioAssay AID1476 (National Center for Advancing Translational Sciences (NCATS), 2009):
# In all, about 200,000 compounds went through this assay and about 4,500 (2.2%) were called active. Roughly 12% stayed inconclusive and do not appear here. This is one part of a sample in which actives are shown more often than they occur. Calls follow the shape of the dose curve; as a rule, active = well fitted inhibition curve with a large enough effect; inconclusive = small, poorly fitted or top-dose-only effect, or effect the other way; inactive = flat fitted curve, though single readings scatter.
# Biological target: Cruzipain (Trypanosoma cruzi) (UniProt P25779)
# Sequence (P25779 123-467 limits assumed): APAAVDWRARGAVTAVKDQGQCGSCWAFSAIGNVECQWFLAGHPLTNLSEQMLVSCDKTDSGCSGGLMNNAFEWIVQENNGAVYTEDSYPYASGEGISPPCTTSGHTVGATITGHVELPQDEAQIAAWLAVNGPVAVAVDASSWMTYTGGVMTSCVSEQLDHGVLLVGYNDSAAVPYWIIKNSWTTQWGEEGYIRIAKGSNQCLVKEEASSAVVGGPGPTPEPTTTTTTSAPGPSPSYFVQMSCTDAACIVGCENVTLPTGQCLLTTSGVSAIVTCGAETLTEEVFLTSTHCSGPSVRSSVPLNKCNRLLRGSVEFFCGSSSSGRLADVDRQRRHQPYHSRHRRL
# Assay: qHTS Assay for Promiscuous and Specific Inhibitors of Cruzain (without detergent); also: nearly all actives have a fitted effect of over 40% in size;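 as to max response, negative = inhibition: plate controls were enzyme without inhibitor for no effect and buffer without enzyme for full effect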
# Details: purified cruzain, Z-FR-AMC fluorescence, no detergent
# In short: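 Detergent-free condition (0.00005% Triton X-100) in acetate buffer pH 5.5 with DTT. 1.5 nM enzyme and compound were pre-mixed 15 min, then 2 uM Z-FR-AMC substrate added; reaction progress from fluorescence change between first and third reads (60 s).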
# Potency is read from the fitted curve at half-maximal effect.
Structure (SMILES),"max response, negative = inhibition",Potency
CC(C)c1ccc(Nc2nnc(SCC(=O)c3nnc(-c4ccccc4)o3)s2)cc1,–,12.6 µM (active)
CCOc1ccc(-n2c(SCC(=O)NCc3ccccc3)nc3n[nH]c(C)c3c2=N)cc1,6.06% (inactive),–
Cc1nnc(NC(=O)/C=C/c2ccco2)s1,-4.39% (inactive),–
COc1cc(NC(=O)c2nn(-c3ccc(C)cc3)c(=O)c3c2c2ccccc2n3C)cc(OC)c1OC,-21.7% (inactive),–
COc1cc(C(=O)NCC(c2ccc(Cl)cc2)N2CCOCC2)cc(OC)c1OC (stereo unspecified),9.67% (inactive),–
CN(Cc1ccccc1)C(=O)c1cn(C)c2ccc(S(=O)(=O)N3CCCCC3)cc2c1=O,-10.3% (inactive),–
COC(=O)c1ccc(NC(=O)CSc2n[nH]c(-c3ccccc3)n2)cc1,-7.41% (inactive),–
COc1ccc(Cl)cc1NC(=O)CCC(=O)c1ccc(C)cc1,4.58% (inactive),–
CCCc1cc(-c2nc(-c3ccc(C)cc3)cs2)ccn1,13.4% (inactive),–
Cc1ccc(C(=O)Oc2coc(CSc3nnc(NC(=O)c4cccs4)s3)cc2=O)cc1C,–,25.1 µM (active)
Cc1ccc(C(=O)NNC(=O)c2cc3cc4ccccc4nc3s2)cc1,–,15.8 µM (active)
COc1ccc(CNC(=O)c2cc3c(s2)-c2ccccc2OC3)cc1,16.2% (inactive),–
O=C(Nc1ccccc1)/C(=C/c1ccc([N+](=O)[O-])cc1)NC(=O)c1ccccc1,–,10 µM (active)
CCCCCN1CC(O)=C(c2nc(-c3ccc(Cl)cc3)cs2)C1=N,–,5.01 µM (active)
Cc1ccc(CCNC(=O)c2ccc(CS(=O)(=O)Cc3cccc(C)c3)o2)cc1,19.9% (inactive),–
Cc1ccc(NC(=O)c2cc3cc(C)ccc3n2C)cc1,-3.53% (inactive),–
COC(=O)c1ccc(C2NC(=O)NC(C)=C2C(=O)N(C)C)cc1 (stereo unspecified),-7.98% (inactive),–
CCCOC(=O)c1cc2ccccc2oc1=O,-4.88% (inactive),–
COc1cc(NC(=O)Cn2c(=O)n(Cc3ccco3)c(=O)c3oc4ccccc4c32)cc(OC)c1,-21.5% (inactive),–
O=C(NCc1ccc2c(c1)CCN2C(=O)c1ccccc1)Nc1cc(F)ccc1F,-19.6% (inactive),–
O=C(Nc1nnc(SCc2ccccc2)s1)c1ccco1,-28.7% (inactive),–
COc1ccc(OCCCC(=O)NCCc2ccccc2)cc1,-1.93% (inactive),–
COc1ccc(Cc2nnc(NS(=O)(=O)Cc3ccccc3)s2)cc1,-1.39% (inactive),–
CC(C)OC(=O)c1c(NC(=O)c2ccco2)sc2c1CCCC2,-12.4% (inactive),–
Cc1nnc(SCC(=O)N2c3ccccc3C(C)(c3ccc(Cl)cc3)CC2(C)C)s1 (stereo unspecified),-0.125% (inactive),–
Cc1cccc(NC(=O)/C(=C\c2ccco2)NC(=O)c2ccccc2)c1,4.33% (inactive),–
